Compound activity (PubChem BioAssay)
Cycloheximide cs: counter-screen hit for Shiga toxin inhibitors, cycloheximide; AID 2314; max response, %; hit rate 12% among 300,000; cell reporter, cycloheximide protein synthesis inhibition counterscreen; in the data active = max response mostly above about 13%, no sharp cut-off; inactive = mostly below about 14%; also: read at 38.3 µM for the half of the compounds with a filed dose; 0% is about no effect
LmPK inhibitor: inhibitors of Leishmania mexicana pyruvate kinase. AID 1721. purified LmPK, Kinase-Glo ATP luminescence, 1 h. hit rate 0.37% among 290,000. Q27686. Potency, µM (top dose mostly 57.5 µM), for the others: at the top dose activity change, negative = inhibition, hits mostly inhibitors; also: potency is read from the fitted curve at half-maximal effect; % is scaled to controls: 0 for no effect and ±100 for the full control effect
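0.1 nM LmPK, 0.5 mM PEP, 0.1 mM ADP; 50 mM imidazole pH 7.2, 7 mM MgCl2, 50 mM KCl; 1 h RT. Kinase-Glo luminescence readout, normalized to no-enzyme (full inhibition) and uninhibited wells.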
TbPYK inhibitor: inhibitors of Trypanosoma brucei pyruvate kinase; Q57TT1; TbPYK enzyme, Kinase-Glo Plus ATP luminescence, 45 min; Potency, µM (highest dose often 76.8 µM), for inactives: at the top dose activity, negative = inhibition, most hits filed as inhibitors; hit rate 0.12% among 410,000; AID 624173; also: potency is read from the fitted curve at half-maximal effect; % is scaled to controls: 0 for no effect and ±100 for the full control effect; nearly all actives have a fitted effect of over 50% in size
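Activity of T. brucei pyruvate kinase was followed by Kinase-Glo Plus luminescence after the enzyme reacted 45 min at room temperature with 130 uM ADP (final) and substrate. Test compounds were added before ADP at multiple concentrations.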
RE007 growth inh: less growth of the S. pombe RE007 Vpr strain. S. pombe RE007 Vpr strain, BacTiter-Glo ATP luminescence, 24 h. Potency, µM (highest dose often 92.2 µM), for the others: top-dose activity change, negative = less growth, actives largely listed as inhibitors. hit rate 0.21% among 360,000. AID 651644; active = well fitted falling curve with a large enough effect; inconclusive = small, poorly fitted or top-dose-only effect; inactive = no such curve, though single readings can be large or run the other way; also: potency is read from the fitted curve at half-maximal effect; % is scaled to controls: 0 for no effect and ±100 for the full control effect; nearly all actives have a fitted effect of over 50% in size
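Fission yeast RE007 carrying one integrated HIV-1 vpr copy, seeded at OD 0.01 in PMG+AL medium with 23 nL pinned compound. Grown 24 h at 30 degrees; viability read by BacTiter-Glo luminescence after 5 min.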
Shiga toxin inh: blocks Shiga toxin action in Vero cells; Vero cells, Shiga toxin protein synthesis inhibition reporter; inhibition, % at 38.7 µM; hit rate 9.2% among 290,000; AID 2315; in the data active = inhibition mostly above about 28%, no sharp cut-off; inactive = mostly below about 43%; also: 0% is about no effect
Giardia FBPA inh: Giardia lamblia aldolase inhibition; A8B2U2; purified Giardia FBPA; Potency, µM (titrated, usually from 59.6 µM), inactives show at the top dose activity, negative = inhibition, usual class: inhibitors; hit rate 0.71% among 290,000; also: potency is read from the fitted curve at half-maximal effect; % is scaled to controls: 0 for no effect and ±100 for the full control effect; nearly all actives have a fitted effect of over 55% in size
Target sequence (A8B2U2 whole entry, looked up): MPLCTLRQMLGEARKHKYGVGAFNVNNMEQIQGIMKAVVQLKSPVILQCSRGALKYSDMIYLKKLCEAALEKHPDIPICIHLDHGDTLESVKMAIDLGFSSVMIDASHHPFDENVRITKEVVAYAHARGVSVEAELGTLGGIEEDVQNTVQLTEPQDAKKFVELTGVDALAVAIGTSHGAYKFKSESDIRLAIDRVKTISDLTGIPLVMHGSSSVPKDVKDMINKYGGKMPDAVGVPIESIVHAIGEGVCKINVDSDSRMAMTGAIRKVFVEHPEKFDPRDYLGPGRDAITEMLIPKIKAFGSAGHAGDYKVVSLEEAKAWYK
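40 nM FBPA preincubated 10 min at RT with compound (up to 57.5 uM final), then substrate plus GAPDH/TPI/NAD/arsenate coupling and diaphorase/resazurin added. Fluorescence read after 20 min at RT, 525/598 nm.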
* = called active by the depositor; u = inconclusive; x = no result given; + = active, no number; [ ] = dose if it differs, or a comment. The entries come from a sample that favours hits as a whole. Unless noted, calls follow the shape of the dose curve; as a rule, active = well fitted curve in the direction sought with a large enough effect; inconclusive = small, poorly fitted or top-dose-only effect, or another doubt; inactive = no such curve, though single readings can be large; an effect the other way counts as inactive or inconclusive.

SMILES | Cycloheximide cs | LmPK inhibitor | TbPYK inhibitor | RE007 growth inh | Shiga toxin inh | Giardia FBPA inh
O=C(CCCCCN1C(=O)c2ccccc2C1=O)Nc1ccc2c(c1)OCCO2 | 18.4 | 2.7% | 0.4% | -1.5% | 46.7 | -1.0%
O=C(CCn1c(=O)c2ccccc2n(Cc2cccc(F)c2)c1=O)NCc1ccc2c(c1)OCO2 | x | x | 4.3% | x | x | x
O=C(c1ccc(COCC(F)(F)F)cc1)N1CCN(c2ccccn2)CC1 | 35.2* | -0.8% | 0.7% | -19.0% | 46.4* | -7.5%
O=C(NCCCN1CCN(c2ccccc2F)CC1)c1ccc2nc(Cc3ccccc3)oc2c1 | x | x | -3.1% | x | x | x
COc1ccc(NC2=CC(=O)N(C)C2=O)cc1 | 20.6 | -0.7% | -1.9% | -5.4% | + | -27.0%
CC(=O)Cn1nnc2sc(-c3ccccc3)cc2c1=O | 46.5* | 11.9% | -2.1% | -12.2% | 92.7* | -5.6%
COc1ccc2c(c1)nc(-c1cccc(Br)c1)c(=O)n2C(c1ccccn1)c1nc2ccccc2[nH]1 (configuration not stated) | x | x | 2.6% | -3.7% | x | x
Cc1ccc([N+](=O)[O-])cc1NC(=O)c1ccoc1C | 35.2* | -2.7% | -12.0% | -7.4% | 48.3* | 0.8%
COc1ccc(C)cc1NC(=O)c1cc2c(=O)n3cccc(C)c3nc2s1 | x | x | 2.2% | x | x | x
CCC(C)NC(=O)c1ccc2c(c1)N(Cc1ccccc1)C(=O)c1ccccc1S2(=O)=O (configuration not stated) | x | x | 0.6% | x | x | x
CCOC(=O)c1ccc(-c2ccc(/C=N/NC(=O)Cc3nnc(N)s3)o2)cc1 | 42.1* | 1.6% | -1.3% | -2.2% | 52.2* | -3.1%
Cc1ccc(C)c(Nc2ncnc3c2cnn3-c2ccc(F)cc2)c1 | x | x | -9.0% | x | x | x
O=C(Nc1nc2ccccc2n1CCOc1ccccc1)c1ccco1 | 47.7* | 1.9% | 5.3% | -2.9% | 79.7 | u
CN1CCN(c2ncc3nc(-c4ccccc4)c(=O)n(C4CC4)c3n2)CC1 | x | x | x | x | x | -3.8%
O=C(CCC1CCCC1)NC1CCCCC1 | 18.0* | -2.2% | 5.0% | 6.2% | 64.9* | 3.3%
O=c1c(-c2cc(F)cc(F)c2)nc2cncnc2n1C1CC1 | x | x | x | x | x | 9.1%
O=C(/C=C/c1ccc2c(c1)OCCO2)N1CCN(c2ccc(F)cc2)CC1 | -1.2 | 0.0% | -4.4% | 14.5% | -12.0 | 1.0%
Cc1ccc(-c2cc(C(=O)Nc3ccccc3C)c3ccccc3n2)o1 | -1.4 | -9.0% | -18.6% | -16.6% | 8.1 | -25.4%
O=S(=O)(NCc1csc(-c2cccs2)n1)c1cccs1 | 17.5* | 3.6% | -13.8% | -11.7% | 53.0* | -13.9%
Cc1ccc(NC(=O)N2CCC(=O)N2)cc1 | 36.9* | -4.8% | -20.5% | -20.3% | 76.8* | -9.3%
Cc1ccc(NC(=O)c2ccc(CSc3ccccn3)cc2)c(O)c1 | 9.7 | 6.1% | 2.8% | -13.5% | 26.6 | -12.6%
Cc1ccc(CSc2nc3ccc(NC(=O)COc4ccccc4F)cc3s2)cc1 | x | x | 2.0% | x | x | x
c1ccc(-c2ccc(-c3csnn3)cc2)cc1 | 33.1* | -6.5% | -1.3% | -12.8% | 56.6* | 3.5%
COc1cccc(C(=O)C2CCCN(C(=O)CCc3scnc3C)C2)c1 (configuration not stated) | 21.8* | 1.0% | 0.9% | 19.3% | 9.1 | 5.6%
CCOc1ccc(C2C(C#N)=C(N)N3C(=C2C#N)Sc2ccccc23)cc1 (configuration not stated) | 26.3* | 5.4% | -33.7% | -13.0% | 65.2* | -6.7%
CC(C)Oc1ccc(C2c3c(oc4ccccc4c3=O)C(=O)N2CCCN2CCOCC2)cc1 (configuration not stated) | 16.6* | 1.6% | -3.0% | -14.2% | 54.2* | -7.6%
O=C(c1noc2c1CCCC2)N1CCc2c([nH]c3ccccc23)C1c1ccccn1 (configuration not stated) | 8.4* | 8.0% | -12.7% | 4.1% | 18.7 | -7.2%
Cc1ccnc(NC(=O)c2sc3ccccc3c2Cl)c1 | 42.2* | -14.5% | -12.0% | -9.3% | 89.2* | -0.2%
N#C/C(=C\c1ccc(F)c(Br)c1)C(=O)NC1CC1 | 29.9* | 2.9% | -5.5% | -6.9% | 42.1* | x
